LMP1 NFkB inh – EBV LMP1-driven NF-kappaB luciferase reporter inhibitors, primary screen, cell-based, luminescence, single point. actives 0.69% (n = 350,000). inhibition, % at 12.5 µM. LMP1-induced NF-kappaB luciferase reporter cells; in the data active means inhibition above about 41%; inconclusive means no clear call, values can overlap the other calls
TWEAK-Fn14 inh – inhibitors of TWEAK-Fn14 signaling, primary screen, luciferase reporter cells, uHTS; TWEAK-stimulated Fn14 reporter cells, luciferase luminescence, 8 h; inhibition, % at 10 µM; actives 2% (n = 360,000); in the data active means inhibition above about 50%
Peg3 promoter – Peg3 promoter-driven luciferase inhibitors, primary screen, cell-based, HeLa, luciferase luminescence; HeLa PEG-Prom luciferase reporter, overnight; actives 1.7% (n = 360,000); inhibition, % at 20 µM; AID 588405, 2011;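 active means inhibition of at least 50% at 20 µM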
Shn3 3UTR inh – reduction of Shn3 3'UTR firefly luciferase signal, primary screen, Schnurri-3 inhibitor project, cell-based, Clone20 osteoblasts, set 2; actives 0.52% (n = 360,000); Clone20 osteoblast Shn3 3'UTR firefly luciferase, 24 h; inhibition, % at 12.5 µM; AID 588674, 2011;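 active means mean inhibition of at least 75% with every replicate also reaching 75%; inconclusive means mean inhibition at least 75% but some replicate below; inactive means mean inhibition below 75%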
MITF TRPM1 inh – inhibitors of MITF-dependent TRPM1 promoter reporter, primary screen, cell-based, SK-MEL-5, single point, luciferase; SK-MEL-5 TRPM1 promoter luciferase, 24 h; inhibition, % at 12.5 µM; actives 0.83% (n = 330,000); AID 488899, 2010;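 active means mean inhibition across replicates of 60% or more, whatever share of single replicates reaches that level; inconclusive means some that reach 60%, reason not given; inactive means mean inhibition across replicates below 60%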
TROY NFkB inh – inhibitors of TROY-driven NF-kB signaling, primary screen, Q293 LMP1-TROYcd cells, NF-kB luciferase, uHTS; Q293 LMP1-TROYcd NF-kB luciferase reporter, 4 h; inhibition, % at 10 µM; actives 0.98% (n = 360,000);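 active means compounds whose plate-normalised and pattern-corrected inhibition of the luciferase reporter signal at the single screening dose is 50% or more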
Hits are given with their value; . = inactive; ? = inconclusive; / = not tested or not shown. In the library only some 4.1% were active in any assay of this set; here they are far more common.

SMILES	LMP1 NFkB inh	TWEAK-Fn14 inh	Peg3 promoter	Shn3 3UTR inh	MITF TRPM1 inh	TROY NFkB inh
Cc1ccc2c(c1)sc1nc(=O)n(-c3ccc(Cl)c(Cl)c3)c(=O)n12	.	55	.	.	.	.
Cc1nnc(SCc2ccccc2F)n1NCc1cccs1	.	.	.	.	.	.
Cc1ccc(-n2c(C)cc(C(=O)COC(=O)c3ccc[nH]c3=O)c2C)cc1C	.	.	.	.	.	.
Cc1[nH]c2ccccc2c1C1=CC(=O)C=CC1=O	.	.	76	.	.	.
O=C(CCCc1ccccc1)c1ccc2c(c1)OCCO2	61	102	87	.	77	88
Cc1ccc(C2=NN(C(=O)CCl)C(c3ccco3)C2)o1 (stereo unspecified)	.	55	69	.	.	.
COc1c(-c2ccc(O)cc2)oc2cc(O)cc(O)c2c1=O	.	.	.	.	.	.
Cc1cc(C(=O)COC(=O)c2ccc(O)cc2)c(C)n1-c1ccccc1F	.	75	.	.	.	84
Cc1nc(S/C(=C\c2ccc(OCc3ccccc3Cl)cc2)C(=O)O)n[nH]1	.	83	.	.	.	/
COc1ccc(C[C@@H]2OC3(C=CC(=O)C=C3)O[C@H]2Cc2ccc(OC)cc2)cc1	79.2	105.9	103.3	94.2	99.9	85.1
Cc1ccc(-n2c(O)c(C=Nc3ccc4c(c3)OCO4)c3ccccc3c2=O)cc1C	.	.	.	.	.	63
c1ccc(CNc2nc(-c3ccccc3)nc3ccccc23)cc1	.	.	.	.	.	.
CCN1CCN(C(=O)C2CCN(S(=O)(=O)c3ccc(SC)cc3)CC2)CC1	.	.	.	.	.	.
CC1=CN2C(c3cccc([N+](=O)[O-])c3)=NON(c3ccc(C)cn3)C2C=C1 (stereo unspecified)	/	.	.	.	/	60
COc1cccc(NC(=O)CSc2nnc(-c3cc(C)n(-c4ccccc4)c3C)o2)c1	.	89	.	.	.	.
Cc1nc(/C(N)=N/OC(=O)c2ccc(Cl)cc2)c(C(F)(F)F)o1	.	.	.	.	.	.
Cc1cccc(C)c1NC(=O)c1c[nH]c2ccccc12	/	.	.	.	.	.
Cc1ccc2c(c1)sc1nc(=O)n(-c3ccc(Cl)cc3)c(=O)n12	.	.	.	.	.	.
Cc1onc(-c2ccccc2)c1C(=O)N/N=C/c1ccc([N+](=O)[O-])s1	.	.	.	.	65	.
CCOC(=O)C1CCN(C(=O)C2CCN(S(=O)(=O)c3cc(Cl)ccc3Cl)CC2)CC1	.	.	.	.	.	.
CCOCCCn1c(SCc2nc3ccccc3s2)nc2ccccc2c1=O	.	73	.	.	.	53
CC(Sc1nnc(CN2CCCC2)n1Cc1ccccc1)C(=O)Nc1ccc(F)c(F)c1F (stereo unspecified)	.	.	.	.	.	.
OCC#CCSc1nnc(-c2cccc3ccccc23)o1	.	.	.	.	.	.
O=C(CSc1nnc(C2CC2)n1-c1ccccc1)N1CCNC1=O	.	.	.	.	.	.
Cc1cc(Cl)c(S(=O)(=O)N2CCSCC2)cc1OCC(=O)NC1CCCCC1	.	60.9	.	87.7	.	.
CCCC[C@@H](CNC)NC[C@H](NCCCCC1CCCCC1)C(C)C	.	.	103.6	.	77.6	.
Cc1n(CC(O)COC2CCCCC2)c2ccccc2[n+]1C (stereo unspecified)	.	76	.	.	.	/
CC(=O)C1CCC2C3CC=C4CC(SC(=N)N)CCC4(C)C3CCC12C (stereo unspecified)	.	.	97	?	90	.
C/C(=N\N1C(C)CCCC1C)c1ccccc1O (stereo unspecified)	.	.	.	.	.	.

Source: PubChem BioAssay
